# Measured values from the supplement of paper PMC12645437, “Orthogonal IMiD-Degron Pairs Induce Selective Protein Degradation in Cells” (ACS Chemical Biology, 2025).
# Whole data set: some 8,300 sequences, median “log2 fold change of degron read counts, EGFP-low vs EGFP+ sorted cells (limma voom), compound-induced degradation” near -1.1, cut for the highest 2% near 3.2. This is one part of a sample in which the highest values are shown more often than they occur.
# T1: CRBN, Q96SW2
# T1 chain: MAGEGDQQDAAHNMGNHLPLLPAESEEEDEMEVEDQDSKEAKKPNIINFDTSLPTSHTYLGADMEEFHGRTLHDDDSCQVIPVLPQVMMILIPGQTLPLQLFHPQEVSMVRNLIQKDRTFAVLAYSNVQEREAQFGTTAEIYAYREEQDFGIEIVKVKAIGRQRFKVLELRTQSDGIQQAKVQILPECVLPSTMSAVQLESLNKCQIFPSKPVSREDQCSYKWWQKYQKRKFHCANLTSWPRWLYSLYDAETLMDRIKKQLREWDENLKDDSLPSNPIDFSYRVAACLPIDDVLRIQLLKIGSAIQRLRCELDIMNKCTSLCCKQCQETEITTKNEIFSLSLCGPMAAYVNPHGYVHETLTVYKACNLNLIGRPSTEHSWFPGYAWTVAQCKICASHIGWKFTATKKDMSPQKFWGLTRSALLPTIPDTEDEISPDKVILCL
# Target: T1, CRBN, Q96SW2
# Experiment: log2 fold change of degron read counts, EGFP-low vs EGFP+ sorted cells (limma voom), compound-induced degradation; higher = more compound-induced degradation of the degron-EGFP fusion; degrons are variants of IKZF1/3 zinc finger 2; compound dose not given here
# Settings: Jurkat, 18 h
# [1] = compound: compound 19 (5-tert-butyl-thalidomide)
# [2] = compound: compound 22 (5-morpholino-thalidomide)
# [3] = compound: compound 33 (diphenyl IMiD analogue)
# 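Also: pooled lentiviral library of zinc finger degron-EGFP fusions in mCherry-positive Jurkat cells, FACS-sorted after compound exposure, with degron abundance counted by next-generation sequencing.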
sequence,measurement,setting,value
"FDCEICGAYFTQKGNLLRHIKL [46F_47D_49E_50I_52G_53A_54Y_55F_67L_, Q9UKT9]",log2 fold change of degron read counts,[1],-0.0199
same,log2 fold change of degron read counts,[2],-1.26
same,log2 fold change of degron read counts,[3],-0.229
same,log2 fold change of degron read counts,compound: thalidomide,-0.2
"FTCNICGAMFTQKGNLLRHIKL [46F_47T_49N_50I_52G_53A_54M_55F_67L_, Q9UKT9]",log2 fold change of degron read counts,[1],-1.09
same,log2 fold change of degron read counts,[2],-0.0854
same,log2 fold change of degron read counts,[3],0.875
same,log2 fold change of degron read counts,compound: thalidomide,0.88
"FDCNQCGHNFTQKGNLLRHIKL [46F_47D_49N_50Q_52G_53H_54N_55F_67L_, Q9UKT9]",log2 fold change of degron read counts,[1],-2.11
same,log2 fold change of degron read counts,[2],-2.61
same,log2 fold change of degron read counts,[3],-2.32
same,log2 fold change of degron read counts,compound: thalidomide,-2.04
"FFCNQCGRDFTQKGNLLRHIKL [46F_47F_49N_50Q_52G_53R_54D_55F_67L_, Q9UKT9]",log2 fold change of degron read counts,[1],-2.83
same,log2 fold change of degron read counts,[2],-3.38
same,log2 fold change of degron read counts,[3],-3.07
same,log2 fold change of degron read counts,compound: thalidomide,-2.85
"FGCNQCGHIFTQKGNLLRHIKL [46F_47G_49N_50Q_52G_53H_54I_55F_67L_, Q9UKT9]",log2 fold change of degron read counts,[1],-1.45
same,log2 fold change of degron read counts,[2],-1.99
same,log2 fold change of degron read counts,[3],-2.4
same,log2 fold change of degron read counts,compound: thalidomide,-1.44
"FVCPQCGASFTQKGNLLRHIKL [46F_47V_49P_50Q_52G_53A_54S_55F_67L_, Q9UKT9]",log2 fold change of degron read counts,[1],-1.71
same,log2 fold change of degron read counts,[2],0.559
same,log2 fold change of degron read counts,[3],0.703
same,log2 fold change of degron read counts,compound: thalidomide,1.25
"FMCEICGANFTQKGNLLRHIKL [46F_47M_49E_50I_52G_53A_54N_55F_67L_, Q9UKT9]",log2 fold change of degron read counts,[1],-0.123
same,log2 fold change of degron read counts,[2],0.396
same,log2 fold change of degron read counts,[3],2.76
same,log2 fold change of degron read counts,compound: thalidomide,1.56
"LCCNQCGFFCTQKGNLLRHIKL [46L_47C_49N_50Q_52G_53F_54F_55C_67L_, Q9UKT9]",log2 fold change of degron read counts,[1],-1.18
same,log2 fold change of degron read counts,[2],-1.17
same,log2 fold change of degron read counts,[3],-1.27
same,log2 fold change of degron read counts,compound: thalidomide,-0.874
